Data on three molecules can be found in article PMC5540273 (PLoS ONE, 2017).

One may read the Kd as the equilibrium constant for the complex coming apart. A low value points to a tighter complex.

Structures are written as SMILES.
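Also: kd values determined as follow-up on hits from a single-replicate KINOMEscan panel screen.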

This assay has as its system GSK3B.
`COc1ccc(CSc2nnc(-c3ccc4nccn4c3)o2)cc1C(F)(F)F`: the Kd is 22 nM.

`COc1ccc(CSc2nnc(-c3ccc4ncsc4c3)o2)cc1C(F)(F)F` returned a dissociation constant (Kd) of 39 nM.

`O=C(Nc1n[nH]c2nc(-c3cccs3)c(Br)cc12)C1CCCC1` [SB-743341] registered a Kd of 120 nM.
